Results filed as inconclusive are left out. A call without a number means that no potency is given here. Calls of active or inactive are those of the source. Calls follow the shape of the dose curve; as a rule, active = well fitted cell-killing curve with a large enough effect; inconclusive = small, poorly fitted or top-dose-only effect, or effect the other way; inactive = flat fitted curve, though single readings scatter.
test system: OV90; assay: Primary qHTS to identify gynecologic anti-cancer compounds using libraries of approved drugs and bioactive compounds (AID 1345084); conditions: Gynecologic cancer cell panel viability, ATPlite luminescence, 48 h; series mostly up to 57.5 µM; also: nearly all actives have a fitted effect of over 55% in size
Procedure, shortened: (§1)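 Cells, 1,000 per well, were allowed to settle for 16 h at 37 C before compound addition. Five concentrations were tested for 48 h, and viability was read by ATPlite luminescence after 15 min at room temperature.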

SMILES | Potency
CN(C)C(=O)Nc1cc(-c2ccccc2)ccc1N(C)C | inactive
C/C(=C\CO[C@@H]1O[C@H](CO[C@H]2OC[C@](O)(CO)[C@H]2O)[C@@H](O)[C@H](O)[C@H]1O)C(C)(C)O | inactive
CC[C@@H](Nc1c(Nc2cccc(C(=O)N(C)C)c2O)c(=O)c1=O)c1cc(C(C)C)co1 | inactive

test system: PA-1; assay: as above; conditions: Gynecologic cancer cell panel viability, ATPlite luminescence, 48 h; series mostly up to 57.5 µM
Procedure, shortened: as §1

SMILES | Potency
CC(OC1OCCN(Cc2n[nH]c(=O)[nH]2)C1c1ccc(F)cc1)c1cc(C(F)(F)F)cc(C(F)(F)F)c1 (centres undefined) | inactive
Fc1ccc(-c2cncc(CN3CCN(c4cccc5c4OCCO5)CC3)c2)cc1 | inactive
C=C(CCC1C(C)(O)CCC2C(C)(C)C(O)CCC12C)C(O)CO (centres undefined) | inactive
CCC[C@@]1(CCc2ccccc2)CC(O)=C([C@H](CC)c2cccc(NS(=O)(=O)c3ccc(C(F)(F)F)cn3)c2)C(=O)O1 | inactive
COc1ccc([C@H]2Cc3cccc(O)c3C(=O)O2)cc1OC | inactive
C/C=C(/C)C(=O)OC1C=C2C3C(C)C(C)C(OC(=O)C(C)C(C)O)CC3(C)CCC2(C)C2(C)CC(OC(C)=O)C3C(C)(C)C(O)C(=O)CC3(C)C12 (centres undefined) | inactive
CN1CCN(C2=Nc3ccccc3Nc3ccc(Cl)cc32)CC1 | inactive
COc1ccc(NC(=O)c2ccc(-c3ccc(C(=N)N)cc3C)cc2)cc1N1CCN(C)CC1 | inactive
O=C(c1ccccn1)N(Cc1cccs1)C1(C(=O)NC2CCCCC2)CCCCC1 | inactive
O=c1cc(OCc2ccc(F)cc2)ccn1-c1ccc(OCCN2CCCC2)cc1 | inactive
Cc1cccc(N2CCN(C(=O)c3cc(S(=O)(=O)N(C)C)ccc3N3CCCC3)CC2)c1C | inactive

Reference: PubChem BioAssay (NCATS)
